Results as given in ChEMBL document CHEMBL5724796, “Tm Shift (DSF) assay results for EUbOPEN Chemogenomics Library” (2024).

What was measured:
Conditions in all cases: Compound concentration 20.0 uM
[1] = target: Tyrosine-protein kinase ABL1 (Homo sapiens) (UniProt P00519)
[2] = target: Bromodomain-containing protein 4 (Homo sapiens) (UniProt O60885)
[3] = target: Cyclin-dependent kinase 2 (Homo sapiens) (UniProt P24941)
[4] = target: Casein kinase I isoform delta (Homo sapiens) (UniProt P48730)
[5] = target: Glycogen synthase kinase-3 beta (Homo sapiens) (UniProt P49841)
[6] = target: Mitogen-activated protein kinase 1 (Homo sapiens) (UniProt P28482)
[7] = target: T1, Aurora kinase A (Homo sapiens) (UniProt O14965)
T1 sequence (whole entry): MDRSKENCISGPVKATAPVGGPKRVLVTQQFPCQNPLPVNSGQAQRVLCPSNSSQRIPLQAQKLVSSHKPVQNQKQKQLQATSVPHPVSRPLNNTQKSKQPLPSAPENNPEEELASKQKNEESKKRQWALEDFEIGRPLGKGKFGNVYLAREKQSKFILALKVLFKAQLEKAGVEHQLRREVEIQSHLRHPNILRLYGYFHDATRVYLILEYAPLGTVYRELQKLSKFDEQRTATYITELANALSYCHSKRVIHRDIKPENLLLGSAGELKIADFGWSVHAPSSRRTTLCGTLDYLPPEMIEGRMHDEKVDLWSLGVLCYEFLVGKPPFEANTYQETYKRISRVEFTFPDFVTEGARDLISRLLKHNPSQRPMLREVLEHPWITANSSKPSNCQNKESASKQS

[8] = target: T2, Transcription intermediary factor 1-alpha (Homo sapiens) (UniProt O15164)
T2 sequence (whole entry): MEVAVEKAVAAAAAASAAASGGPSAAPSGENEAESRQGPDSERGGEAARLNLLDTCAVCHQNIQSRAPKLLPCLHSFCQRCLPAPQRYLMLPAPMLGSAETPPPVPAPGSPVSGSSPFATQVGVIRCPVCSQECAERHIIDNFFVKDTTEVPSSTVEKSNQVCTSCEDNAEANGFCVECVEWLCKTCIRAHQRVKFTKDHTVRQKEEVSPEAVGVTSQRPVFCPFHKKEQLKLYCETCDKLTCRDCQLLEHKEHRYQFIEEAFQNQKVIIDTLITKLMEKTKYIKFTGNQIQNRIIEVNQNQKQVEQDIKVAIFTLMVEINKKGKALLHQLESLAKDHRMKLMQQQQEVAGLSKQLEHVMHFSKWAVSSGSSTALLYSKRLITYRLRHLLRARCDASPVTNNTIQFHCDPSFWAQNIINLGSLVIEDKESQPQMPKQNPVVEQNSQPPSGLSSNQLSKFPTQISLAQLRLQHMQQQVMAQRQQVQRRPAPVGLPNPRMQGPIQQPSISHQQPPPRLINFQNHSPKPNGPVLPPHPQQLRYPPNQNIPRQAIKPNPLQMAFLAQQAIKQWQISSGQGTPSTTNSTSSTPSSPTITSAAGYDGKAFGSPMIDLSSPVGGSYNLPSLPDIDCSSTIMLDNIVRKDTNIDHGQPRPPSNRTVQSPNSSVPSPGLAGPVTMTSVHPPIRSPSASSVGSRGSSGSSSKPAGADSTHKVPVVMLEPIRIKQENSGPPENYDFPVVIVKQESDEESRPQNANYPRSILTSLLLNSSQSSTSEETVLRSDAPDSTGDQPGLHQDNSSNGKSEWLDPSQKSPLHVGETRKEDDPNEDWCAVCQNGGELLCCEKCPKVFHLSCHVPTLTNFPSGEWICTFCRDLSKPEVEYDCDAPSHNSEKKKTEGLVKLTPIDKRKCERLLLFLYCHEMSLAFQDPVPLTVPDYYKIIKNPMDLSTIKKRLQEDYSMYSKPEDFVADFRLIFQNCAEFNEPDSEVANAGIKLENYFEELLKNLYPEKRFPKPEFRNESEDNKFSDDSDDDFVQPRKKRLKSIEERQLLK

Chain of Casein kinase I isoform delta (Homo sapiens) (P48730 whole entry, looked up, canonical isoform): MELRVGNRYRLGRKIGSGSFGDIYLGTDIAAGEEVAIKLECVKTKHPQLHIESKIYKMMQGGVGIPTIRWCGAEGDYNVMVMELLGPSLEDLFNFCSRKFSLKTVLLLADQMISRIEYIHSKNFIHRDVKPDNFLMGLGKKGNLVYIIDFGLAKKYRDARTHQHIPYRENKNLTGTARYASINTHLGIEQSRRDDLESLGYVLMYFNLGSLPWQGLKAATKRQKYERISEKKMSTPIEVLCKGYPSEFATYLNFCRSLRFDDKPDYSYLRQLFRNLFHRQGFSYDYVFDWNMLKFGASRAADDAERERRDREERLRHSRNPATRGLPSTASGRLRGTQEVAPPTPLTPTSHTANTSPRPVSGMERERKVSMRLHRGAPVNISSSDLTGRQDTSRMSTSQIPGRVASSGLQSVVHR
Chain of Tyrosine-protein kinase ABL1 (Homo sapiens) (P00519 whole entry): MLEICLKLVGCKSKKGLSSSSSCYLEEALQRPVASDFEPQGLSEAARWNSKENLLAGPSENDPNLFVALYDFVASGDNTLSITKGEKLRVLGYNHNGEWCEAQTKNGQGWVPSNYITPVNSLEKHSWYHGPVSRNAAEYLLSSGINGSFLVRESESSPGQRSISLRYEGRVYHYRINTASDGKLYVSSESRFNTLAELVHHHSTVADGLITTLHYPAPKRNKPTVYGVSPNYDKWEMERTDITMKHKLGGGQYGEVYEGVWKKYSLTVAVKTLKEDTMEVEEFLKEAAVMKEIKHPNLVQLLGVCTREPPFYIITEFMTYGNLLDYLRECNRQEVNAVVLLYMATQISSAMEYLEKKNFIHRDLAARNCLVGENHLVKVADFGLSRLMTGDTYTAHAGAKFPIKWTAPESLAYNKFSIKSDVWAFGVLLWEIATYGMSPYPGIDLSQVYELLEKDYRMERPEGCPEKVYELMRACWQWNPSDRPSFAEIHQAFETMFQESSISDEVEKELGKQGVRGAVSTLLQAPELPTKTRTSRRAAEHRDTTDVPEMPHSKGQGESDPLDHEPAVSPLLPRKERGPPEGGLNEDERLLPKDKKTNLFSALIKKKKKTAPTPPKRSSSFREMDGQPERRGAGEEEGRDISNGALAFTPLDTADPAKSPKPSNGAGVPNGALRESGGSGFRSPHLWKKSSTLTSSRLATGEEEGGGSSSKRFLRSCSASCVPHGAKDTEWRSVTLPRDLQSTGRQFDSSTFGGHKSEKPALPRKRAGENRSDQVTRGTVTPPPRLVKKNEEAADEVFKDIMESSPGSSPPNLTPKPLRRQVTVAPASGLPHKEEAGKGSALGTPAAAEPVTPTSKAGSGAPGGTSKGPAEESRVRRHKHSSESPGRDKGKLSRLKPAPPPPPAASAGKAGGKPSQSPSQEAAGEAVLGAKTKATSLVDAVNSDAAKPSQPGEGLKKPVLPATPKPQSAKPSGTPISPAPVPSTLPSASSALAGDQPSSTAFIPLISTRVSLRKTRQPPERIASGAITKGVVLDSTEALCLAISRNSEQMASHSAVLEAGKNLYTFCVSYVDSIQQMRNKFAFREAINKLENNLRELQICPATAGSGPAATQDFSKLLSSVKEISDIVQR
Chain of Mitogen-activated protein kinase 1 (Homo sapiens) (P28482 whole entry): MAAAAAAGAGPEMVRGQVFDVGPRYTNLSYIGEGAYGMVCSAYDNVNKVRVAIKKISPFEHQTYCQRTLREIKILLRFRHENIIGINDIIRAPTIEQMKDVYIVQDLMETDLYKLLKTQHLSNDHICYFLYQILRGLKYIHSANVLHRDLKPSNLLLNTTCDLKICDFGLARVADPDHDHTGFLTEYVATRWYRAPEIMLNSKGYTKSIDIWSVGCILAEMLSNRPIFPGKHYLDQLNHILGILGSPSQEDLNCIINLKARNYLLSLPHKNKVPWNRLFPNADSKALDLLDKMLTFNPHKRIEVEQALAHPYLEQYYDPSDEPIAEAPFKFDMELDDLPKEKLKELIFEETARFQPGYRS
Chain of Glycogen synthase kinase-3 beta (Homo sapiens) (P49841 whole entry, looked up): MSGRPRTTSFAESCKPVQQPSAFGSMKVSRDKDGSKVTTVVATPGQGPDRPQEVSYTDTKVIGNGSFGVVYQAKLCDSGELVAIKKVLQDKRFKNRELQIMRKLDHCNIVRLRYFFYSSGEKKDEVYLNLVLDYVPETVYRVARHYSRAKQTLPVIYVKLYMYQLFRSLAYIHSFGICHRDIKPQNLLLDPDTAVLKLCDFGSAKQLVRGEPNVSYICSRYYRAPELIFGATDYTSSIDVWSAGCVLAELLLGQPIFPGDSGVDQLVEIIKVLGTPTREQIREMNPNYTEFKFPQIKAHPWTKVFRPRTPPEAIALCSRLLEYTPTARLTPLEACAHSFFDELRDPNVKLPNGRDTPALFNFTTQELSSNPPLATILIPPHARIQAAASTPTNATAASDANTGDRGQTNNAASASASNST

Compound	ΔTm [1] [°C]	ΔTm [2] [°C]	ΔTm [3] [°C]	ΔTm [4] [°C]	ΔTm [5] [°C]	ΔTm [6] [°C]	ΔTm [7] [°C]	ΔTm [8] [°C]
O=C(c1cc(Cl)c(O)c(Cl)c1)N1CS(=O)(=O)c2ccccc21	0.71	-0.92	0.15	-0.26	0.51	0.24	-2.22	-0.84
C[C@H](N)C(=O)N1C[C@H](CCCB(O)O)[C@](N)(C(=O)O)C1	0.03	-2.12	-0.11	-0.32	-0.3	0.12	-2.46	-0.11
COC(=O)[C@@H]1CC2=CC(=O)CC[C@]2(C)[C@@]23O[C@@H]2C[C@@]2(C)[C@@H](CC[C@@]24CCC(=O)O4)[C@H]13	0.55	-1.74	-0.21	0.47	-0.8	0.21	-0.81	-0.62
O=c1[nH]ccc2cc(F)c(NS(=O)(=O)c3ccc(N4CC[C@@H](O)C4)s3)cc12	0.78	-1.78	0.35	0.39	-0.79	0.11	-0.16	-0.69
CCN(CC)C(=O)/C(C#N)=C/c1cc(O)c(O)c([N+](=O)[O-])c1	0.3	0.45	0.11	-0.1	-0.28	0.32	-0.58	0.24
CCCCCCCCCCCCC/C=C/[C@@H](O)[C@H](CO)NC(=O)CCl	0.07	-0.55	-0.22	2.15	-0.08	1.33	0.17	-0.39
O=C(NO)C(c1ccc(-c2ncc(C(F)(F)F)cn2)cc1)c1ccccc1F (stereo not drawn)	0.91	-2.36	0.08	0.69	-0.7	0.1	0.24	-0.84
NC(=O)c1cc(F)cc2c1C(=O)N(C1CCN(C3CCC(F)(F)CC3)CC1)C2	0	-1.47	0.02	0.25	-0.85	0.19	-1.86	1.35
N[C@@H](CC(=O)Nc1ccc(Oc2cc(F)c(F)cc2Br)cc1)C(=O)O	0.75	-3.05	-0.04	0.11	-0.55	0.24	-2.19	0.54
CC#CCn1c(N2CCC[C@@H](N)C2)nc2c1c(=O)n(Cc1nc(C)c3ccccc3n1)c(=O)n2C	-0.11	0.18	-0.01	-0.33	-0.82	0.06	-0.13	-0.79
C[C@H](Nc1nc2c(cnn2C2CCCC2)c(=O)[nH]1)c1ccc(Cl)cc1	-2.54	-1.24	-1	0.11	-1.9	-7.46	-6.85	0.56
O=C(O)/C(S)=C/c1ccc(I)cc1	0.07	-3.45	-1.16	-0.16	-8.42	-1.42	0.99	-0.27
Cc1nn(CC(F)(F)F)cc1Nc1ncc(Br)c(NCc2ccc(S(N)(=O)=O)cc2)n1	2.53	-2.79	0.52	0.99	-0.15	2.84	6.65	1.38
CCCOc1ccc(NC(=O)CN2CCN(C)CC2)cc1-c1nc(CC)c(CC)c(=O)[nH]1	0.61	-1.93	0.23	-0.21	-0.28	0.66	-2.39	-1
Nc1ccc(-c2cccs2)cc1NC(=O)c1ccc2nc(N3CCNCC3)ccc2c1	3.35	-2.49	1.41	0.14	0.38	-0.25	-0.39	-0.74
O=C1COc2c(cccc2[C@@H](O)CNCCN(C(=O)CCNCCc2ccc(Cl)c(Cl)c2)C2CCCCC2)N1	0.38	-1.19	0.73	0.16	0.42	0.56	-1.62	1.39
CCCOc1cc(OCCCCN(C)C)cc(Oc2cc3c(cc2NS(=O)(=O)c2ccc(OC)c(OC)c2)n(C)c(=O)n3C)c1	0.57	0.5	0.09	0.22	0.59	0	-0.88	
O=C(c1cc(O)c(O)c([N+](=O)[O-])c1)c1ccccc1F	0.42	-1.18	0.1	0.37	0.05	0.25	-1.23	0.61
COc1ncc(C)cc1CC[C@@](O)(CC(=O)O)C(=O)O	0.5	-1.94	0.22	-0.36	0.4	0.35	-1.39	-0.23
Cc1ncsc1-c1ccc(CNC(=O)[C@@H]2C[C@@H](O)CN2C(=O)[C@@H](NC(=O)COCC(C)(COCCOCCOCCNC(=O)C[C@@H]2N=C(c3ccc(Cl)cc3)c3c(sc(C)c3C)-n3c(C)nnc32)COCCOCCOCCNC(=O)C[C@@H]2N=C(c3ccc(Cl)cc3)c3c(sc(C)c3C)-n3c(C)nnc32)C(C)(C)C)cc1	-0.19	0	-4.95	-6.12	-4.05	-12	-4.07	-6.48
CC(=O)N[C@@H](Cc1ccc(O)cc1)C(=O)N[C@H](C(=O)N[C@@H](C)C(=O)N[C@H](C=O)CC(=O)O)C(C)C	0.25	-2.08	0.16	0.05	-0.9	-0.12	-1.08	-0.33
Cn1cc(NC(=O)c2cc(F)cc(F)c2)c(C(=O)NC2CCNCC2)n1	0.23	-2.12	-0.02	1.02	-0.14	-0.35	-0.65	-0.68
Nc1ccccc1NC(=O)CCCCCC(=O)Nc1ccccc1	0.27	-2.09	0.5	0.04	-0.05	0.2	-0.94	-0.62
